The results in this text go back to PubChem BioAssay (Tox21).

Structures are written as SMILES. Several values for one entry are separate records, joined by “and”; a condition that tells them apart may be missing. Equal entries are not always repeated. Results filed as inconclusive are left out. Where a call stands in place of a potency, no number is given. Activity calls are given as the source filed them. Calls follow the shape of the full dose curve.
Potency is read from the fitted curve at half-maximal effect.

This assay deals with Thyrotropin receptor (Homo sapiens) (UniProt P16473). The assay can be described thus: qHTS assay to identify small molecule antagonists of the thyroid stimulating hormone receptor (TSHR) signaling pathway (AID 1259385). Also: nearly all actives have a fitted effect of over 20% in size. As to conditions: TSHR-HEK293 cAMP HTRF, TSH-stimulated antagonist mode; series mostly up to 92.4 µM. Put shortly: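 TSHR-HEK293 cells were plated and held 18 h at 37C/5% CO2, then given compound plus Ro20-1724 and stimulated with TSH at 1.5 ng/mL final. After 30 min at room temperature, cAMP was detected with cAMP-d2/anti-cAMP-cryptate (1 h) by fluorescence.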
Thyrotropin receptor (Homo sapiens), sequence (P16473 whole entry, looked up): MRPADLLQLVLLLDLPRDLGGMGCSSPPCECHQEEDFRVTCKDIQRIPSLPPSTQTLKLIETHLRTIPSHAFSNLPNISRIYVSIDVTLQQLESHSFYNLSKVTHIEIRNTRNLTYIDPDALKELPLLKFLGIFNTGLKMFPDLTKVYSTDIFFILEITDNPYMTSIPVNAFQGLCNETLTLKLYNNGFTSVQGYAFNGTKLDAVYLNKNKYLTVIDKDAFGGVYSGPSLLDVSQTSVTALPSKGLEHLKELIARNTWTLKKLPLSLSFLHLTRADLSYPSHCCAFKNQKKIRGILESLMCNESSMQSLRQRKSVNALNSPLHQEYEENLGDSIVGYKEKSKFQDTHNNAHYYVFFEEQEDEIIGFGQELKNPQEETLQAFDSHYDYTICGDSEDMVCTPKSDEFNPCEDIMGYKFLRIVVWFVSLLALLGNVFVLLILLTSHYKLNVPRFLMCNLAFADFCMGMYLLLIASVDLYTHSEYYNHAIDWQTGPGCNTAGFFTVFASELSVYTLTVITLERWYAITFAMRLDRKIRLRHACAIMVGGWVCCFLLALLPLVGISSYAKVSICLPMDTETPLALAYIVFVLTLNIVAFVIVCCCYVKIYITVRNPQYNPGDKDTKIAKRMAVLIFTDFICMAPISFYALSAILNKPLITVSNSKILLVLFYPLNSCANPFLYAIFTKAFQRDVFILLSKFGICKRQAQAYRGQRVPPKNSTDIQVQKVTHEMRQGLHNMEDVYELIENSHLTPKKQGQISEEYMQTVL
With `ClCC(Cl)CCl`, the Potency entry is “inactive”.
As for `N#Cc1nn(-c2c(Cl)cc(C(F)(F)F)cc2Cl)c(N)c1S(=O)C(F)(F)F` (stereo not given), the entry is “inactive”; as for `O=[N+]([O-])c1ccc(Cl)c([N+](=O)[O-])c1`, “inactive”; as for `O=[N+]([O-])c1ccc(Nc2ccccc2)cc1`, “inactive”.
With `CCCCOCCOC(C)=O`, the Potency result is “inactive”.
In the case of `CC(C)(O)C#N`, the Potency result was “inactive”.
The entry for `c1ccc(C2CO2)cc1` (stereo not given) is “inactive”.
For the molecule `O=C(O)CF`, the Potency result was “inactive”.
As for `CC1(C)Cc2cccc(O)c2O1`, the entry is “inactive”; as for `Clc1cccc(C(Cl)(Cl)Cl)n1`, “inactive”.
On to `Clc1cccc(Cl)c1`, for which the Potency entry was “inactive”.
As for `COP(=S)(OC)SCn1nnc2ccccc2c1=O`, the entry is “inactive”; as for `Clc1ccc(C(Cl)(Cl)Cl)cc1`, “inactive”; as for `CC1CC(=O)O1` (stereo not given), “inactive”.
`O=S(=O)(O)C(F)(F)C(F)(F)C(F)(F)C(F)(F)C(F)(F)C(F)(F)C(F)(F)C(F)(F)F`: the Potency result is “inactive”.
In the case of `COc1ccc(O)c(C(C)(C)C)c1`, the Potency result was “inactive”.
As for `CCCCCCCC[N+](C)(CCCCCCCC)CCCCCCCC`, the entry is “inactive”.
With `CC(C)(O)C(=O)Nc1ccc([N+](=O)[O-])c(C(F)(F)F)c1`, the Potency result was “inactive”.
As to `C[C@]12CCC(=O)C=C1CC[C@@H]1[C@@H]2CC[C@@]2(C)[C@H]1CC[C@]2(C)O`, the Potency entry was “inactive”.
On to `CC1=C(C(=O)Nc2ccccc2)SCCO1`, for which the Potency entry is “inactive”.
The entry for `O=NN1CCOCC1` is “inactive”.
As for `CNC(=S)S`, the Potency entry is “inactive”.
For the molecule `C[N+](C)(C)C`, the Potency entry is “inactive”.
As to `CCCCOCC1CO1` (stereo not given), the Potency entry was “inactive”.
For `CCCCC(C#N)(Cn1cncn1)c1ccc(Cl)cc1` (stereo not given), the Potency is 60.9 µM (active) and 54.5 µM (active).
